Only some compounds are listed: those with a hit (about 22% of all), similar ones and a draw of the others.
CYP2C9 act – human CYP2C9 activators, primary screen, biochemical, luminescence | AID 1024, 2008 | recombinant CYP2C9, luciferin-H conversion; stronger effect = higher value; factor 1 = untreated enzyme, 0 = blocked | activation factor at 5 µM | 1.4% of 96,000 active | Cytochrome P450 2C9 (Homo sapiens), P11712;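 active = activation factor of 2 or more for CYP2C9 at a 5 µM dose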
CYP2C19 inh – blockers of cytochrome P450 2C19 activity – biochemical, luminescence, ADME assay, primary screen; 21% of 96,000 active; inhibition, % at 5 µM; CYP2C19 Supersomes, luciferin-H EGE luminescence, 30 min; P33261;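 active = CYP2C19 inhibition above a set limit at 5 µM in the primary screen, cut at about 50% in these data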
Target sequence (P33261 whole entry, looked up): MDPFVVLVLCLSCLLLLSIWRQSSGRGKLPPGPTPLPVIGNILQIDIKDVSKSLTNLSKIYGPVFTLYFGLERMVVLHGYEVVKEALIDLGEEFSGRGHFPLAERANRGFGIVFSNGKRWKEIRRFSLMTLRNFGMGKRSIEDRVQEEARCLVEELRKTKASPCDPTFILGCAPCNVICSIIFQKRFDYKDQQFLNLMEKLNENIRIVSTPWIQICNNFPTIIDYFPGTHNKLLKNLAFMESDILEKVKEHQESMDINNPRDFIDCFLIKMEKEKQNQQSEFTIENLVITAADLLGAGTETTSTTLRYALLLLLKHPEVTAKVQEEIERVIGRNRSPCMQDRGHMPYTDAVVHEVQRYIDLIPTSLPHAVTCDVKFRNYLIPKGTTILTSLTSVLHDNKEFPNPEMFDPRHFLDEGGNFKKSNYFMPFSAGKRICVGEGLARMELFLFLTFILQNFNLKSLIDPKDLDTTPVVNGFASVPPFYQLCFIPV
CYP2C19 activ – human CYP2C19 activators, primary screen, biochemical, luminescence; Cytochrome P450 2C19 (Homo sapiens), P33261; recombinant CYP2C19, luciferin-H EGE luminescence; stronger effect = higher value; 0 = fully inhibited enzyme, 1 = untreated enzyme; activation factor at 5 µM; 96,000 tested, under 10 active; AID 1025, 2008;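 active = activation factor of at least 2 at 5 µM in the primary screen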
CYP2C9 inhib – blockers of cytochrome P450 2C9 activity – biochemical, luminescence, ADME assay, primary screen | AID 777, 2007 | 20% of 96,000 active | P11712 | inhibition, % at 5 µM | CYP2C9 Supersomes, luciferin-H conversion;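 active = blocking of liver enzyme CYP2C9 beyond about 50% at 5 µM, limit read from the data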
Measles CPE – compounds protecting cells from measles virus cytopathic effect, primary screen, measles RdRp inhibitor project, single point, MLSMR library, absorbance; Measles virus-infected cells, CPE protection; protection (pct of control), % at 4 µM; 1.5% of 140,000 active; AID 841, 2007; in the data active = protection mostly above about 24%, no sharp cut-off; inactive = mostly below about 26%
A number is an active result; 0 = inactive; - = no result given.

SMILES	CYP2C9 act	CYP2C19 inh	CYP2C19 activ	CYP2C9 inhib	Measles CPE
COc1ccc(C(=O)NC(=S)Nc2ccc(NC(=O)c3ccco3)cc2)cc1[N+](=O)[O-]	-	-	-	-	0
CC(=O)Nc1ccc(S(=O)(=O)NNC(=O)c2ccc(C)cc2)cc1	0	53.2	0	0	0
O=C(Nc1nc(C2C3CC4CC(C3)CC2C4)cs1)c1cc2cc([N+](=O)[O-])ccc2oc1=O (configuration not stated)	0	0	0	0	0
CCCCNc1nc(N(C)c2ccccc2)nc(-n2ccnc2)n1	0	85	0	84	0
COC(=O)c1cccc(NC(=O)Cc2ccccc2[N+](=O)[O-])c1C	-	-	-	-	0
Clc1ccc(CN2C3=NCCN3c3ccccc32)cc1	0	0	0	0	0
CC1=C(C)CC2C(=O)N(Cc3ccccc3)C(=O)C2C1 (configuration not stated)	0	0	0	0	0
Cc1ccc(NCc2nnc(SCCN3CCCCC3)n2CC2CCCO2)c(C)c1 (configuration not stated)	0	0	0	0	0
O=C(CCCSc1nc2ccccc2[nH]1)NCc1ccco1	2	0	0	0	0
CCSCCOC(=O)C1=C(C)NC(=O)NC1c1cc(OC)ccc1OC (configuration not stated)	0	0	0	0	0
O/N=C1/CCc2nonc2/C1=N/O	0	0	0	0	0
CCOC(=O)CCc1c(C)c2ccc(OCc3nn[nH]n3)cc2oc1=O	0	0	0	71	0
Cc1cccc(N(CC(=O)NCc2ccc3c(c2)OCO3)C(=O)CCC(=O)Nc2ccccn2)c1	0	61	0	0	0
O=C(Nc1cccc(F)c1)C1CCN(c2nnnn2-c2ccccc2)CC1	0	0	0	50.6	0
CC1(C)Cc2cccc(OCC(=O)O)c2O1	-	-	-	-	0
CCN(CC(=O)NC(c1ccccc1)c1ccccc1)Cc1nc2ccccc2c(=O)[nH]1	0	65	0	0	21
COC(=O)c1ccc(COC(=O)C(CCS(C)(=O)=O)N2C(=O)c3ccccc3C2=O)cc1 (configuration not stated)	-	-	-	-	0
Cn1c(=O)c2cc(S(=O)(=O)Nc3cccc(F)c3)ccc2n(C)c1=O	0	76.3	0	83.2	0
COc1ccc(S(=O)(=O)Nc2cccc(N(C)S(C)(=O)=O)c2)cc1C	-	-	-	-	0
CCOC(=O)c1cc[n+](CC(=O)c2ccc(F)cc2)cc1	-	-	-	-	0
CN1CCN(c2c(F)cc3c(=O)c(C(=O)O)cn4c3c2SCC4)CC1	-	-	-	-	0
C=CCn1c(=O)c2c(C)c(C)sc2n2c(Nc3ccc(OC)cc3)nnc12	0	0	0	91.0	0
O=C(Cc1cccs1)OCC(=O)c1ccco1	0	0	0	0	0
O=C(CSc1nn(-c2ccccc2)c(=S)s1)Nn1cnnc1	0	64	0	98	0
CCCN(CCC)CCNS(=O)(=O)c1ccc2c(c1)CCN2C(=O)C1CCC1	0	93.5	0	0	0
SMILES	CYP2C9 act	CYP2C19 inh	CYP2C19 activ	CYP2C9 inhib	Measles CPE
CCC(=O)N1CCN(c2ccc(Cl)cc2NC(=O)c2ccc3c(c2)OCCO3)CC1	0	0	0	71	0
C=CCn1c(C)cc(C(=O)COC(=O)COc2ccccc2C#N)c1C	0	0	0	0	0
COc1cc2c(=O)n(CC3CCCO3)c(=O)n(CC(=O)Nc3cccc(Cl)c3)c2cc1OC (configuration not stated)	0	63	0	85	0
C=CCn1c(-c2ccccc2)c[nH]c1=S	0	70.2	0	0	0
O=C(NCCCCc1ccccc1)c1ccc(Br)o1	-	-	-	-	0
COc1ccc(-c2nnc(SCC(=O)NC(=O)NCc3ccco3)o2)cc1	0	52.5	0	0	0
O=C(C1CCN(S(=O)(=O)c2cccc3nsnc23)CC1)N1CCN(c2ccccc2F)CC1	0	0	0	0	0
COc1ccc(C(F)(F)F)cc1N/C=C\c1nnnn1-c1ccccc1	0	65	0	71	0
O=C(Cc1ccccc1)NNC(=S)Nc1ccc(Cl)cc1	-	-	-	-	19.4
CCOc1cc(C(=O)N(C)c2ccccc2)cc(OCC)c1OCC	0	57	0	0	0
COC(=O)c1nnn(CC(=O)Nc2ccc(C)c(F)c2)c1C(=O)OC	0	0	0	0	0
Nc1ccc(Sc2cc(Cl)nc(N)n2)cc1	0	53.3	0	74.5	0
CCCn1cc(SCC(=O)Nc2nnc(C)s2)c2ccccc21	0	0	0	63	0
C=C(C)C1CCC(C)=C1CC(C)(C)/C=N\n1cnnc1 (configuration not stated)	0	86	0	63	0
O=C(CSC1=NCCS1)N1CCCCCC1	0	56.9	0	0	0
CC(C)c1ccc(C(=O)NNC(=O)C2CC=CCC2C(=O)O)cc1 (configuration not stated)	-	-	-	-	28.7
CC(NS(=O)(=O)c1ccccc1)C(=O)Nc1nccs1 (configuration not stated)	-	-	-	-	0
COc1cc(NS(=O)(=O)c2ccc(F)cc2)c(OC)cc1NC(C)=O	0	99.0	0	66.9	0
CCCN(CCC)S(=O)(=O)c1ccc(NS(C)(=O)=O)cc1	0	0	0	0	0
C/C(N)=C(/C#N)C(=O)COC(=O)CSc1ccccc1	0	0	0	0	0
O=S(=O)(Nc1cccc2c1CCCC2)c1cccc(C(F)(F)F)c1	-	-	-	-	0
CCCn1c(SCc2nc(-c3cccs3)no2)nnc1-c1ccncc1	0	56.4	0	0	0
O=C(NC1CCCC1)C(NS(=O)(=O)c1cccc2nsnc12)c1ccccc1 (configuration not stated)	0	0	0	50.5	0
O=C(CNc1ccc(Br)cc1)c1ccccc1	0	77	0	0	0
Cn1c(=O)oc2cc(S(=O)(=O)Nc3cccc(F)c3)ccc21	-	-	-	-	0
SMILES	CYP2C9 act	CYP2C19 inh	CYP2C19 activ	CYP2C9 inhib	Measles CPE
CCCn1c(SCC(=O)Nc2nnc(C)s2)nnc1-c1ccoc1C	0	0	0	65.5	0
Cc1ccc(NC(=O)CCNS(=O)(=O)c2cc(Br)cnc2N)c(Cl)c1	-	-	-	-	0
Cc1cccc(OCc2nc3ccccc3c(=O)n2N)c1	0	0	0	0	0
COc1ccc(CCCc2nnc(SCC(=O)Nc3nccs3)n2C)cc1C	0	59.1	0	0	0
CCOc1cc(C(=O)OCC(=O)Nc2c(C)cccc2C)ccc1OCC(=O)N1CCOCC1	-	-	-	-	33
CCn1c(SCC(=O)Nc2ccc(Cl)cc2)nc2nc3c(cc2c1=O)CCCC3	-	-	-	-	0
Cc1cc(S(=O)(=O)Nc2ccccc2C(=O)O)ccc1Cl	0	0	0	73.6	0
CCN(CC(=O)Nc1ccc2c(c1)CCC2)Cc1nc2ccccc2c(=O)[nH]1	0	92	0	89	0
O=C(Nc1cccc(C(F)(F)F)c1)c1cccnc1N1CCCC1	3.4	0	0	0	0
O=C(Cn1ccc(C(F)(F)F)n1)Nc1ccc(S(=O)(=O)NCc2ccco2)cc1	-	-	-	-	0
Cc1onc(-c2ccccc2Cl)c1C(=O)NCC1CCCO1 (configuration not stated)	0	0	0	0	0
CCc1ccc(OCCNC(=O)c2ccccc2SCc2ccc(F)cc2)cc1	0	51	0	50	0
CCOc1nc(SCCOc2ccc(C)cc2)nc(N(C)C)n1	-	-	-	-	0
O=C(Nc1cccc(C(F)(F)F)c1)c1cccnc1N1CCOCC1	-	-	-	-	0
Cc1ccc(CC(NC(=O)c2ccccc2)C(=O)N2CCCC2C(=O)O)cc1 (configuration not stated)	0	0	0	0	0

Screening results as filed in PubChem.
